The text below walks through data of PubChem BioAssay (Tox21).

A number with no mark means an inactive call. Records with an inconclusive call do not appear. Activity calls are given as the source filed them. The call rests on the fitted dose curve; in most records, active means well fitted curve in the direction sought with a large enough effect in the repeat runs; inconclusive means weak or mixed curves; inactive means no such curve, though single readings can be large; an effect the other way counts as inactive or inconclusive.

Test [1] is described as follows: A CellTox Green Cytotoxicity Assay to monitor cytotoxicity in HEK293 cells - 32 hour (AID 1224881). Further: nearly all actives have a fitted effect of over 40% in size. In short, it runs like this: (§1)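 HEK293 cells, 600/well, were preincubated 5 hours and then exposed to compounds at 37 C for up to 40 hours. A cell-impermeant cyanine dye staining dead-cell DNA was read by fluorescence at 0, 8, 16, 24, 32 and 40 h time points.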
A short description of test [2]: A CellTox Green Cytotoxicity Assay to monitor cytotoxicity in HepG2 cells - 0 hour (AID 1224882). Further: nearly all actives have a fitted effect of over 35% in size. In short, it runs like this:
(§2)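 HepG2 cells, 600/well, preincubated 5 h with CellTox Green dye, then exposed to Tox21 compounds in DMSO at 37 C for up to 40 h. Dead-cell DNA fluorescence read at the indicated time point.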

A short description of test [3]: A CellTox Green Cytotoxicity Assay to monitor cytotoxicity in HepG2 cells - 32 hour (AID 1224883). Further: nearly all actives have a fitted effect of over 50% in size. In short, it runs like this:
as §2

Test [4] is described as follows: A CellTox Green Cytotoxicity Assay to monitor cytotoxicity in HEK293 cells - 8 hour (AID 1224884). Further: nearly all actives have a fitted effect of over 35% in size. The method in brief: as §1
Test [5] can be described thus: qHTS RealTime-Glo MT Cell Viability Assay in HepG2 cells - 16 hour (AID 1224885). Further: nearly all actives have a fitted effect of over 50% in size. In short, it runs like this:
(§3)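 Luminescence read-out: viable HepG2 cells reduce a prosubstrate to a NanoLuc substrate, giving a signal proportional to live cell number. Reads taken at 0, 8, 16, 24, 32 and 40 h of compound exposure at 37 C.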
On the technique in general: qHTS replaces the single test concentration by a dilution series.

A short description of test [6]: qHTS RealTime-Glo MT Cell Viability Assay in HEK293 cells - 24 hour (AID 1224886). Further: top concentration of the series differs between compounds; nearly all actives have a fitted effect of over 50% in size. The method in brief:
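Nonlytic real-time viability readout: viable cells convert prosubstrate to NanoLuc substrate, giving luminescence proportional to live cell number. HEK293, 600 cells/well, compound added after 5 h, continuous culture at 37 C.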

Test [7] in a line: qHTS RealTime-Glo MT Cell Viability Assay in HEK293 cells - 8 hour (AID 1224887). Further: top concentration of the series differs between compounds; nearly all actives have a fitted effect of over 50% in size. The method in brief:
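600 cells/well were plated with the nonlytic NanoLuc/prosubstrate reagent, pre-incubated 5 h, then given 23 nL of compound in DMSO. Incubation at 37 C for 40 h, with luminescence from viable-cell-reduced substrate read repeatedly from 0 h.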

A short description of test [8]: A CellTox Green Cytotoxicity Assay to monitor cytotoxicity in HEK293 cells - 16 hour (AID 1224888). Further: nearly all actives have a fitted effect of over 35% in size. In short, it runs like this:
as §1

Test [9] in a line: qHTS RealTime-Glo MT Cell Viability Assay in HepG2 cells - 0 hour (AID 1224889). Further: nearly all actives have a fitted effect of over 50% in size. Further: potency means the concentration at half of the fitted maximal effect. In short, it runs like this: as §3
Test [10] is described as follows: A CellTox Green Cytotoxicity Assay to monitor cytotoxicity in HepG2 cells - 8 hour (AID 1224890). Further: nearly all actives have a fitted effect of over 45% in size. The method in brief: as §2
On the % scale 0 is the no-effect control and ±100 the full control effect.

Consider `COS(=O)(=O)C(F)(F)F`, for which the Potency result in test [1], in test [2], in test [3], in test [4], in test [5] and in test [6] was “inactive” each time. Besides, the Potency entry in test [7], in test [8], in test [9] and in [10] was “inactive” throughout.
For `CCn1cc(C(=O)O)c(=O)c2cnc(N3CCNCC3)nc21`, the Potency entry in [1], in [2], in [3], in [4], in test [5] and in [6] was “inactive” each time. Also, the Potency result in test [7], in test [8] and in test [9] was “inactive” in each case.
For the compound `O=C1c2ccccc2S(=O)(=O)N1CCCCN1CCN(c2ncccn2)CC1`, the Potency entry in test [1], in test [2], in [3], in [4], in test [5] and in test [6] was “inactive” each time. Moreover, the Potency result in test [7] is “inactive”.
Turning to `CCCCCCCCCOS(=O)(=O)O`, the Potency entry in test [1], in [2], in [3], in test [4], in [5] and in test [6] was “inactive” each time. The Potency result in test [7], in [8], in test [9] and in test [10] was “inactive” in each case.
In the case of `COCC(C)OC(C)=O` (stereo not given), the Potency result in [1], in [2], in test [3], in test [4], in [5] and in test [6] was “inactive” in each case. In addition, the Potency entry in test [7], in [8], in test [9] and in test [10] was “inactive” each time.
As to `C[C@H]1C[C@H]2[C@@H]3CCC4=CC(=O)C=C[C@]4(C)[C@@]3(Cl)[C@@H](O)C[C@]2(C)[C@@]1(O)C(=O)CO`, the Potency entry in test [1], in test [2], in test [3], in test [4], in [5] and in [6] was “inactive” throughout. Besides, the Potency entry in [7], in test [8] and in test [9] was “inactive” each time.
In the case of `COC(C)(C)CCO`, the Potency result in [1], in [2], in test [3], in test [4], in [5] and in test [6] was “inactive” each time. Also, the Potency entry in [7], in test [8] and in test [9] was “inactive” throughout.
Take `c1ccc(-c2ccccn2)nc1`: the Potency entry in test [1], in test [2], in test [3], in test [4], in test [5] and in test [6] was “inactive” each time. Moreover, the Potency entry in test [7], in test [8], in test [9] and in [10] was “inactive” throughout.
In the case of `CCOC(=O)C(F)(F)F`, the Potency entry in [1], in test [2], in test [3], in test [4], in [5] and in test [6] was “inactive” throughout. In addition, the Potency entry in test [7], in [8] and in test [9] was “inactive” in each case.
For the compound `C[C@@H]1C[C@H]2[C@@H]3CCC4=CC(=O)C=C[C@]4(C)[C@@]3(F)[C@@H](O)C[C@]2(C)[C@@]1(O)C(=O)COC(=O)c1ccncc1`, the Potency entry in test [1], in test [2], in [3], in [4], in [5] and in test [6] was “inactive” in each case. The Potency entry in test [7] and in test [8] was “inactive” throughout. Besides, the Potency in test [9] was 1.07 µM (active).
Consider `Cc1c(N)cccc1[N+](=O)[O-]`, for which the Potency result in [1], in test [2], in test [3], in test [4], in [5] and in [6] was “inactive” throughout. Besides, the Potency result in [7], in test [8], in test [9] and in [10] was “inactive” throughout.
Take `CC(C)(CO)[N+](=O)[O-]`: the Potency entry in test [1], in [2], in test [3], in test [4], in test [5] and in [6] was “inactive” throughout. In addition, the Potency result in test [7], in test [8], in [9] and in test [10] was “inactive” in each case.
`CC1OC(=O)C(C)OC1=O` (stereo not given): the Potency entry in [1], in test [2], in test [3], in test [4], in test [5] and in test [6] was “inactive” throughout. The Potency entry in test [7], in [8], in [9] and in [10] was “inactive” each time.
With `O=C(O)CC(=O)C(=O)O`, the Potency entry in test [1], in [2], in [3], in test [4], in test [5] and in test [6] was “inactive” throughout. Moreover, the Potency result in test [7], in [8], in [9] and in test [10] was “inactive” in each case.
Regarding `O=C1CCC(=O)O1`, the Potency entry in test [1], in test [2], in test [3], in [4], in test [5] and in [6] was “inactive” each time. Besides, the Potency entry in test [7], in test [8], in test [9] and in test [10] was “inactive” each time.
On to `NS(=O)(=O)c1ccc(N2CCCCS2(=O)=O)cc1`, for which the Potency result in [1], in [2], in [3], in test [4], in test [5] and in test [6] was “inactive” throughout. For the same compound, the Potency entry in [7], in test [8], in test [9] and in [10] was “inactive” throughout.
`CC/C=C\CCOC(=O)CC`: the Potency result in [1], in [2], in test [3], in test [4], in test [5] and in test [6] was “inactive” in each case. Also, the Potency result in [7], in test [8], in test [9] and in test [10] was “inactive” each time.
Turning to `C[N+](C)(C)CCOC(=O)CCC(=O)OCC[N+](C)(C)C`, the Potency entry in test [1], in test [2], in [3], in [4], in test [5] and in [6] was “inactive” in each case. Moreover, the Potency result in [7], in [8], in [9] and in test [10] was “inactive” throughout.
As for `NCCCN1CCOCC1`, the Potency entry in test [1], in [2], in test [3], in test [4], in test [5] and in test [6] was “inactive” throughout. For the same compound, the Potency entry in test [7], in [8], in [9] and in [10] was “inactive” throughout.
As for `NCC(=O)O`, the cytotoxicity increase was 1.64% [at 15.8 µM] in test [1], 1.6% [at 15.8 µM] in test [3], 12.2% [at 15.8 µM] in [4] and 1.21% [at 15.8 µM] in test [10]. Moreover, the cytotoxicity in test [2] was 6.15% [at 15.8 µM]. The activity change, negative = cytotoxic in test [5] was 8.2% [at 15.8 µM]. Moreover, the activity change, negative = cytotoxicity in test [6] was 3.07% [at 15.8 µM]; in [7], 10.2% [at 15.8 µM]. In addition, the activity change in test [8] is -1.23% [at 15.8 µM, active compounds read high].
As for `CC(C)(C)OCC1CO1` (stereo not given), the Potency entry in test [1], in test [2], in test [3], in [4], in test [5] and in test [6] was “inactive” throughout. The Potency result in [7], in test [8], in [9] and in test [10] was “inactive” in each case.
As for `CC(CC=O)c1ccccc1` (stereo not given), the Potency entry in test [1], in test [2], in test [3], in test [4], in test [5] and in [6] was “inactive” each time. The Potency result in test [7], in test [8], in [9] and in [10] was “inactive” each time.
As for `O=C1OC(=O)C2C3C=CC(C3)C12` (stereo not given), the Potency result in [1], in [2], in [3], in test [4], in [5] and in [6] was “inactive” each time. The Potency entry in test [7], in test [8] and in test [10] was “inactive” each time.
